We go through 21 compounds from PubChem BioAssay (NCI).

This is part of a sample that, as a whole, favours compounds with a hit. Of some 79,000 tested, about 15% had one in any assay. A number with no mark means an inactive call. Calls of active or inactive are those of the source. Rule as the data show it: active = growth inhibition above about 70%; inactive = the rest.

Test [1] in a line: NCI Yeast Anticancer Drug Screen. Data for the rad50 strain (AID 155).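 Also: 0% = growth of vehicle-only cultures of the same strain.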 Conditions: S. cerevisiae rad50 strain growth inhibition; at 50.0 µM; stronger effect = higher value. The method in brief:
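Genetically altered yeast (DNA repair pathway); compound treatment; growth inhibition vs vehicle ctrl.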

The nature of test [2]: NCI Yeast Anticancer Drug Screen. Data for the mec2-1 strain (AID 157). Conditions: S. cerevisiae mec2-1 strain, at 50.0 µM, stronger effect = higher value. A digest of the protocol: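 Using mec2-1 yeast: add compound, measure growth, express inhibition versus vehicle-treated cultures.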
Test [3] is described as follows: NCI Yeast Anticancer Drug Screen. Data for the sgs1 mgt1 strain (AID 161).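 Also: 0% = growth of cultures given vehicle only.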 To be noted: S. cerevisiae sgs1 mgt1 strain, at 50.0 µM, stronger effect = higher value. A digest of the protocol: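 Compounds are added to genetically altered yeast, and growth is compared with cultures given vehicle alone to give percent inhibition.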
Test [4] can be described thus: NCI Yeast Anticancer Drug Screen. Data for the cln2 rad14 strain (AID 165).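 Also: 0% = growth equal to vehicle treated cultures.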 Conditions: S. cerevisiae cln2 rad14 strain, at 50.0 µM, stronger effect = higher value. The method in brief:
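Yeast strain cln2 rad14, bearing defects in cell cycle control and DNA repair, serves as the test system; values reflect growth inhibition compared with vehicle.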

A short description of test [5]: NCI Yeast Anticancer Drug Screen. Data for the bub3 strain (AID 167). Conditions: S. cerevisiae bub3 mutant strain, at 50.0 µM, stronger effect = higher value. The method in brief: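 Yeast carrying a defined mutation is treated with each compound, and growth is compared with that of vehicle-exposed cells to give inhibition.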
Test [6] is described as follows: NCI Yeast Anticancer Drug Screen. Data for the mlh1 rad18 strain (AID 175). Conditions: S. cerevisiae mlh1 rad18 strain growth inhibition; at 50.0 µM; stronger effect = higher value. A digest of the protocol:
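Steps: expose repair-defective yeast to compound; measure growth; express inhibition against vehicle-treated controls.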

For `O=C(O)C1CCCCN1C(=O)c1ccccc1` (stereo unspecified), the growth inhibition was -26.6% in test [1]; -8.4% in test [2]; -12.2% in test [3]; -0.05% in test [4]; -21.2% in test [5]; -15.5% in test [6].
For the compound `CCCCCCCOc1ccc(C2=C(c3ccccc3)C(=O)C(c3ccccc3)=C2c2ccccc2)cc1`, the growth inhibition is 22.4% in test [1]; 3.3% in test [2]; 8.3% in test [3]; 15.9% in test [4]; 3.95% in test [5]; 2.4% in test [6].
With `CS(=O)(=O)Nc1ccc2ccccc2c1`, the growth inhibition in test [1] was -33.8%; in test [2], 18.8%; in test [3], -22.5%; in test [4], 5.1%; in test [5] it was -3.05%; in test [6], -3.7%.
As for `CSC(SC)=C(C(=O)c1ccc(Cl)cc1)n1c(=O)sc2cc(Br)ccc21`, the growth inhibition in test [1] was -19%; in test [2] it was 2.45%; in test [3], 6.25%; in test [4], 0.25%; in test [5], 12.8%; in test [6], -20.4%.
In the case of `CCN(CC)Cc1cc(Nc2cc(C)nc(/N=C(\N)Nc3cc(Cl)cc(Cl)c3)n2)ccc1O`, the growth inhibition in test [1] is 95.2% (active); in test [2], 69.2%; in test [3] it was 97.2% (active); in test [4], 10.2%; in test [5], 7.95%; in test [6] it was 91.1% (active).
Take `CCN(CC)c1ccc(/C=C2\CCc3ccc([N+](=O)[O-])cc3C2=O)cc1`: the growth inhibition in test [1] was 1.95%; in test [2], -14.7%; in test [3], 6.2%; in test [4], -3.75%; in test [5] it was 3.8%; in test [6], -7.95%.
For `C/C(=N/N(C)c1ccccc1)C(C)C`, the growth inhibition in test [1] was 14.5%; in test [2], -6.75%; in test [3] it was 3.45%; in test [4], 1.6%; in test [5] it was 24.4%; in test [6] it was 10.7%.
With `CC(C)=CCC(C)c1ccncc1` (stereo unspecified), the growth inhibition in test [1] was 1.9%; in test [2] it was -9.15%; in test [3] it was 9.45%; in test [4], -9.05%; in test [5] it was 15%; in test [6] it was 7.4%.
On to `CSc1cc(C)c(OC(=O)Nc2cc(C)ccc2C)c(C)c1`, for which the growth inhibition is -3.45% in test [1]; 0.8% in test [2]; 3% in test [3]; 1% in test [4]; 33.2% in test [5]; 9.75% in test [6].
With `C=CCn1c(=O)n(CC=C)c(=O)n(CC=C)c1=O`, the growth inhibition in test [1] was 7.4%; in test [2], 14.3%; in test [3] it was -5.35%; in test [4], -26.6%; in test [5], -10.3%; in test [6] it was -10.8%.
On to `CCOC(=O)C(C)(C)Oc1ccc2c(=O)cc(-c3ccc(Cl)cc3)oc2c1`, for which the growth inhibition in test [1] was -19.6%; in test [2] it was -20.1%; in test [3], -30.3%; in test [4] it was -14.5%; in test [5] it was -38.9%; in test [6], -29.4%.
As to `CC1=NN(C(=O)c2cccnc2)C(=O)C1N=Nc1ccc(S(=O)(=O)Nc2ccccn2)cc1` (stereo unspecified), the growth inhibition in test [1] was 25.6%; in test [2], -8.75%; in test [3] it was 4.75%; in test [4], 11.4%; in test [5] it was -1.6%; in test [6], 1.8%.
With `CCCCCCCCCCCCC(Br)C(=O)OCC` (stereo unspecified), the growth inhibition in test [1] was 7.55%; in test [2], -7.6%; in test [3], 16.1%; in test [4], -5.2%; in test [5] it was -6.6%; in test [6], 3.95%.
For `COC(=O)C1(COC(C)=O)CC1`, the growth inhibition in test [1] was -6.8%; in test [2], 1.55%; in test [3], 6%; in test [4], -15.6%; in test [5] it was -2.75%; in test [6], -3.2%.
Consider `CC(=O)[C@H]1CC[C@@H]2[C@]1(C)CC1OC13[C@@]21C=C[C@@]2(CC(=O)CC[C@]32C)C2C(=O)OC(=O)C21` (stereo partly specified), for which the growth inhibition in test [1] is 17.6%; in test [2] it was 4.45%; in test [3], 40.8%; in test [4], 18.5%; in test [5], 3.95%; in test [6], 22.9%.
Regarding `FC(F)(F)c1ccc(C2SCc3nc4ccccc4n32)cc1` (stereo unspecified), the growth inhibition in test [1] is -43%; in test [2] it was -5.4%; in test [3], -1.95%; in test [4] it was -0.5%; in test [5], -14.2%; in test [6], 11.3%.
Take `O=c1c(C(=Nc2ccccc2)c2ccccc2)c[nH]n1-c1ccccc1`: the growth inhibition is -10.5% in test [1]; 6.9% in test [2]; -6% in test [3]; 17.6% in test [4]; -15.6% in test [5]; -12.1% in test [6].
Take `COC1CCC2(C)C3CCC4C(=CCC5C(C)(C)C(O)CCC45C)CC3(C)CCC2C1(C)C` (stereo unspecified): the growth inhibition was -8.45% in test [1]; -12.3% in test [2]; -31.3% in test [3]; -25.4% in test [4]; 1.2% in test [5]; -12.7% in test [6].
In the case of `NC(=O)CCCCCCCCCCBr`, the growth inhibition was 15.6% in test [1]; 21.2% in test [2]; 8.85% in test [3]; 20.2% in test [4]; 22.8% in test [5]; 42.3% in test [6].
On to `Cc1cc(Cl)nc(/N=C(\N)Nc2ccc(Cl)c(Cl)c2)n1`, for which the growth inhibition in test [1] was -1.95%; in test [2], 5.45%; in test [3], -1.05%; in test [4], -11.7%; in test [5], 6.1%; in test [6], 7.6%.
For the compound `CCCC(C)C1(CCC)C(=O)N=C(N)N=C1N` (stereo unspecified), the growth inhibition is 3.8% in test [1]; 7.75% in test [2]; -3.9% in test [3]; 12.4% in test [4]; -2.8% in test [5]; -10.5% in test [6].
